A selection: hits, their analogues and other compounds. The true share with any hit is near 1.7%.
Myeloid diff MLP: compounds promoting myeloid differentiation; ER-HoxA9 myeloid progenitors, lysozyme-GFP differentiation, flow cytometry; calls only at 10 µM; actives 1% (n = 360,000);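 active means normalized GFP-positive differentiation at or above the plate's own cutoff, the solvent-only control mean plus 3 SD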;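 further: cells exposed to compound for four days before flow analysis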
NOD2-RIPK2 inh: NOD2-RIPK2 protein interaction inhibition; inhibition, % at 4.98 µM; O43353; CHO BLA complementation NOD2-RIPK2, CCF4 ratio; actives 0.38% (n = 360,000); AID 624267; in the data active means inhibition above about 21%;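 further: 0% = vehicle only and 100% = reference blocker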
TLR9-MyD88 inh: blocks human TLR9 binding to MyD88 | CHO BLA complementation TLR9-MyD88, CCF4 FRET ratio | Q9NR96+Q99836 | actives 0.21% (n = 340,000) | inhibition, % at 4.98 µM;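 active means inhibition above the mean over all tested compounds plus 3 SD, cut at about 21% in these data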;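 further: 0% = DMSO only wells and 100% = clavulanate BLA inhibitor control wells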
TLR4 MyD88 comp: inhibitors of human TLR4-MyD88 binding; AID 861; HeLa CL3-4 TLR4/MyD88 BLA complementation, FRET ratio; O00206+Q99836; actives 0.18% (n = 200,000); inhibition, % at 8.4 µM; in the data active means inhibition above about 25%;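 further: 0% = vehicle and 100% = reference inhibitor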
Target sequence (O00206 whole entry, looked up): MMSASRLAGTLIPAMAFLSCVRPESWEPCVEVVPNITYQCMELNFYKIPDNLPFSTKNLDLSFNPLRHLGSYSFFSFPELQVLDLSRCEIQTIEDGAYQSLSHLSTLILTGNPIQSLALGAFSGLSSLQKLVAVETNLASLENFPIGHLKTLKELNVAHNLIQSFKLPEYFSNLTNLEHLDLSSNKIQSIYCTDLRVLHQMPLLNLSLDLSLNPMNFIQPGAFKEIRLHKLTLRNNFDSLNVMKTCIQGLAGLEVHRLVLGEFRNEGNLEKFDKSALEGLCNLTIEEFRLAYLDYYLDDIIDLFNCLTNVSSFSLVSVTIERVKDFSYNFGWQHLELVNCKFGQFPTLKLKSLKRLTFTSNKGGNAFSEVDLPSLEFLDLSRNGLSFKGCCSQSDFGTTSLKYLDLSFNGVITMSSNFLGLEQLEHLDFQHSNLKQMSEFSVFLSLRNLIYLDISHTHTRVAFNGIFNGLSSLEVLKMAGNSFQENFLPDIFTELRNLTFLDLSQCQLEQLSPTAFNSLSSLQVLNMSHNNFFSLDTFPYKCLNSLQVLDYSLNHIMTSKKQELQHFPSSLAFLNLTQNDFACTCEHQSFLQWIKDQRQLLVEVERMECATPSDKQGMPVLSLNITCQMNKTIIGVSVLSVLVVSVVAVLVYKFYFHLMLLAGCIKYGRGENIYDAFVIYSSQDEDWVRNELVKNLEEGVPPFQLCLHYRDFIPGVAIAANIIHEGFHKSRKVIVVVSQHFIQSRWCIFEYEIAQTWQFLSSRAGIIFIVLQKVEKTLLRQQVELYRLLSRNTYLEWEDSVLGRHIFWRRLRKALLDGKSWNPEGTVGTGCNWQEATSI
Target sequence (Q99836 whole entry, looked up): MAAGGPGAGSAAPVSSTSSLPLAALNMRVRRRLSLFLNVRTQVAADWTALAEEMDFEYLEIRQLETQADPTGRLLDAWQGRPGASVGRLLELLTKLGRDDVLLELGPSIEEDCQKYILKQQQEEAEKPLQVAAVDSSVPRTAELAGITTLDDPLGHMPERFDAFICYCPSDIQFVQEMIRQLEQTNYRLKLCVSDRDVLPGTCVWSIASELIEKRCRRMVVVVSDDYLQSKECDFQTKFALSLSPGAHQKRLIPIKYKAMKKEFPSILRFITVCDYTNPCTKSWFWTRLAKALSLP
ABCB6 inh MLPCN: inhibitors of human ABC transporter ABCB6. Q9NP58. K562-ABCB6 porphyrin accumulation, flow cytometry, 1 h; active compounds read low. fluorescence ratio to DMSO, % at 10 µM. actives 0.19% (n = 360,000);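 active means fluorescence ratio to DMSO below 75%, the collection mean minus 3 SD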;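 further: signal is porphyrin accumulated inside mitochondria; 100% equals median channel fluorescence of DMSO control wells; lower ratio means ABCB6 inhibition with less porphyrin fluorescence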
TLR9-MyD88 conf: TLR9-MyD88 interaction inhibition, confirmation. shares compounds with TLR9-MyD88 inh. CHO TLR9/MyD88 BLA complementation, CCF4 FRET ratio. inhibition, % at 4.98 µM. actives 51% (n = 680). AID 540250;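 active means mean inhibition across three repeats above about 21% taken from the earlier screen, limit read from the data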;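 further: blue over green emission ratio reports constitutive TLR9 MyD88 association via BLA complementation; 0% = DMSO vehicle wells and 100% = clavulanate BLA inhibitor wells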
BLA nonselective: non-selective beta-lactamase inhibitors in TLR9-MyD88 counter-screen; inhibition, % at 4.98 µM; AID 540251; shares compounds with TLR9-MyD88 inh; CHO-BLA cells, CCF4 FRET ratio, BLA reporter; actives 7% (n = 680);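 active means mean inhibition above a 50% cutoff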;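 further: counterscreen of TLR9-MyD88 hits on CMV-driven BLA in CHO-K1 cells; 0% = DMSO alone and 100% = clavulanate blocking BLA; higher means less blue over green ratio so more BLA blockade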
TLR9 CHO tox: counter-screen for TLR9-MyD88 inhibitors: cytotoxicity in CHO cells | shares compounds with TLR9-MyD88 inh | luminescence | inhibition, % at 4.98 µM | actives 39% (n = 680) | AID 588336; in the data active means inhibition above about 11%
An asterisk follows results filed as active; i = inactive; ? = inconclusive; . = no result given; + = active, no number.

SMILES	Myeloid diff MLP	NOD2-RIPK2 inh	TLR9-MyD88 inh	TLR4 MyD88 comp	ABCB6 inh MLPCN	TLR9-MyD88 conf	BLA nonselective	TLR9 CHO tox
Cc1ccc(C)c(N2CCN(C(=O)c3ccc(NC4=NC5CS(=O)(=O)CC5S4)cc3)CC2)c1 (centres undefined)	i	-6	4	.	96	.	.	.
COc1ccc(S(=O)(=O)N2CCNC(=O)C2)cc1Br	i	6	22*	14	99	-3	0	2
Cc1nnc(SCCn2c(N3CCCC(C)C3)nc3c2c(=O)[nH]c(=O)n3C)s1 (centres undefined)	i	-13	6	2	97	.	.	.
O=Nc1c(O)n(Cc2cccc(Cl)c2)c2ccccc12	i	20	26*	4	92	18	16	14*
COc1cccc(C2CC(=O)Nc3c2c(=O)n(C)c(=O)n3C)c1OC (centres undefined)	i	-9	24*	-15	104	-2	-3	-5
CCOc1ccc(C(C)=O)cc1COC(=O)c1ccccc1C(=O)N(C)Cc1ccccc1	i	-3	2	.	102	.	.	.
COCCCN1C2=C(C(=O)CC(C)(C)C2)C(c2ccc(O)c(OC)c2)C2=C1CC(C)(C)CC2=O	i	5	-12	.	96	.	.	.
O=C(N/N=C\c1c[nH]c2ccccc12)c1ccc(O)cc1	i	3	21*	.	97	0	0	1
O=C(Nc1nc2ccccc2s1)c1ccc([N+](=O)[O-])o1	i	-8	5	.	104	.	.	.
CC(=O)C1=C(C)NC(SCC(=O)c2ccc(Cl)c(Cl)c2)=C(C#N)C1c1ccco1 (centres undefined)	+	4	21*	18	129	7	8	9
CCCCn1c(NS(=O)(=O)c2ccccc2)c(S(=O)(=O)c2ccc(C)cc2)c2nc3ccccc3nc21	i	3	-6	12	116	.	.	.
O=C(N/N=C/c1c(O)n(-c2ccc(Cl)cn2)c(=O)c2ccccc12)c1ccncc1	i	14	21*	13	110	8	10	-5
Cc1cc(NC(=O)C(C)SCC(=O)N(C)CC(=O)Nc2ccccc2Br)no1 (centres undefined)	i	17	-5	.	95	.	.	.
CC(NC(=O)OCc1ccccc1)C(=O)Oc1cc2oc(=O)cc(-c3ccccc3)c2cc1Cl (centres undefined)	i	38*	34*	5	100	16	22	-10
O=C(N/N=C\c1c(O)ccc2ccccc12)c1cncc(Br)c1	?	11	23*	.	105	18	15	60*
CCOc1ccccc1NC(=O)NNS(=O)(=O)c1cc(OC)ccc1OC	i	-1	0	.	84	.	.	.
O=C1C=CC(=O)N1CCCCCCCCCCN1C(=O)C=CC1=O	i	5	42*	.	89	56*	34	96*
C[n+]1ccc2[nH]c3ccccc3c2c1	i	0	.	.	96	.	.	.
O=C(/C=C/c1ccc(NC(=O)c2ccccc2-c2ccccc2C(=O)O)cc1)c1ccccc1	i	5	16	.	103	.	.	.
Cn1c(/C=C/c2ccccc2)nc2ccccc21	i	1	-6	-4	104	.	.	.
COc1ccc(C2=Nc3ccccc3NC(=O)C2N(C(=O)c2ccnc3ccccc23)c2ccccc2)cc1 (centres undefined)	i	5	.	.	94	.	.	.
CCO[C@@H]1OC(C(=O)NCc2ccccc2)=C[C@H](C2CC2)[C@H]1CCCO	i	-25	-1	5	100	.	.	.
O=C(Nc1nc2c(s1)CN(Cc1ccccc1)CC2)c1cccc(S(=O)(=O)N2CCc3ccccc32)c1	+	8	28*	19	105	5	6	-2
CSc1ccc(/C=C2\C(=N)N3N=C(CC(=O)N4CCOCC4)SC3=NC2=O)cc1	i	-3	8	.	94	.	.	.
Cc1cccc(NC(=O)c2cc(-c3cc(Cl)ccc3O)n[nH]2)c1	i	-40	23*	.	95	-6	-2	-10
N#CC1=C(N)OC2=C(CC/C2=C\c2ccccc2Cl)C1c1ccccc1Cl (centres undefined)	i	11	32*	2	181	7	7	2

Screening results: PubChem BioAssay, several laboratories
